A selection: hits, their analogues and other compounds. The true share with any hit is near 3.1%.
KKLEB tox: reduces viability of KKLEB cystic fibrosis airway cells | KKLEB CF airway cells viability, ATPlite luminescence, overnight; hits give low values; cells stimulated with P. aeruginosa culture filtrate | activity change (cytotoxicity), % at 5 µM | actives 0.36% (n = 360,000) | AID 602141;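 active means corrected activity change at or below -50% at 5 µM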
HIF-2a block: inhibitors of HIF-2a; 786-0 RCC cells HIF-2a reporter, luciferase luminescence, overnight; inhibition, % at 18.8 µM; actives 0.72% (n = 360,000);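 active means inhibition of the luminescence signal of 40% or more relative to plate controls, in a single-dose primary screen at 18.75 µM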
C8 TRAIL sens: sensitizes caspase-8 expressing cells to TRAIL; inhibition (viability loss, TRAIL sensitization), % at 10 µM; actives 1% (n = 360,000); NB7+C8 cells + TRAIL, ATPlite viability luminescence;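 active means compounds causing at least 50% loss of cell viability in the single-dose screen, relative to plate controls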
CF NFkB block: inhibitors of cystic fibrosis induced NF-kB | KKLEB NF-kB-GFP reporter, PAF-induced, GFP fluorescence overnight | inhibition, % at 5 µM | actives 0.86% (n = 360,000);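 active means at least 50% inhibition at 5 µM, scaled per plate between neutral and stimulator controls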;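 further: PAF is a Pseudomonas aeruginosa culture filtrate used as stimulus; plate controls were PAF-stimulated DMSO wells for no effect and unstimulated DMSO wells for full effect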
PPC-1+TRAIL kill: kills PPC-1 cancer cells in the presence of TRAIL; PPC-1 cells + TRAIL, ATPLite viability luminescence; actives 0.41% (n = 220,000); cell killing (% activity), % at 4 µM or 5 µM;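 active means cell killing above 50% in the first pass at 4 µM, then a duplicate retest at 5 µM averaging 50% or more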;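 further: plate controls were cells with TRAIL plus DMSO for no effect and medium-only wells lacking cells for full effect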
Peg3 promoter: inhibitors of Peg3 promoter | HeLa PEG-Prom luciferase reporter, luminescence, overnight | inhibition, % at 20 µM | actives 1.7% (n = 360,000);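 active means inhibition of at least 50% at 20 µM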
Starred values were filed as active, the others as inactive; . = not tested or not shown.

SMILES	KKLEB tox	HIF-2a block	C8 TRAIL sens	CF NFkB block	PPC-1+TRAIL kill	Peg3 promoter
CCNc1nc(NCC)n2c(SCC(=O)Nc3cccc(Cl)c3)nnc2n1	-5.2	-13.9	-1.6	12.7	.	17.5
O=C(NCCc1ccc2c(c1)OCO2)Oc1ccccc1	.	-75.1	-6.3	.	.	.
CC1CCN(C(=O)CCC(=O)Nc2nnc(C(F)(F)F)s2)CC1	-7.3	8.0	-1.4	16.7	.	-7.4
Cc1cc(O)c2c(c1O)C(=O)[C@]13C(=C2O)C(=O)[C@@H]2[C@@H](O)[C@H]1[C@@H]1[C@H](O)[C@H]3C(=O)C3=C(O)c4c(O)cc(C)c(O)c4C(=O)[C@]312	-19.4	-21.5	48.1*	53.0*	.	30.3
COc1ccc(-c2nsc(SCC(=O)Nc3cc(C)on3)n2)cc1	-6.4	-56.2	5.3	-1.5	16.8	-35.5
Cc1sc(-n2c(C)cc(/C=C3\SC(=S)NC3=O)c2C)c(C#N)c1C	-19.9	-127.1	6.3	-22.3	.	75.3*
CCc1cccc(NC(=O)CCS(=O)(=O)c2ccc(Br)cc2)c1	-3.2	8.3	-7.1	12.4	.	6.8
CC(C)C[C@H](NC(=O)c1nc[nH]c1C(=O)NC(c1ccccc1)c1ccccc1)C(=O)OC(C)(C)C	-1.9	34.7	36.5	33.8	16.4	84.2*
Cc1cc(N)n2nc(-c3ccccc3)cc2n1	-11.0	-117.7	77.4*	-6.7	68.3*	-140.3
COc1ccccc1NC(=O)Nc1nc(C(N)Cc2ccccc2)cs1 (stereo not drawn)	3.4	-6.0	16.2	3.7	.	60.5*
Nc1sc(Cc2ccccc2)cc1C(=O)c1c(-c2ccccc2)[nH]c2ccccc12	.	17.8	-3.7	.	.	.
O=C(CSc1ncnc2c1oc1ccccc12)Nc1nc2ccccc2s1	-33.9	21.4	20.3	45.5	-4.6	56.1*
COC(=O)c1cc(S(=O)(=O)NCCc2ccc(Cl)cc2)c[nH]1	-8.5	17.9	7.2	50.7*	.	-330.0
COc1ccccc1C(=O)Nc1c(C(=O)N(CCN(C)C)Cc2ccco2)oc2ccccc12	-31.2	-2.8	-9.0	12.8	.	92.3*
O=C1C(F)=CC(COC(c2ccccc2)(c2ccccc2)c2ccccc2)OC1n1cc(F)c(=O)[nH]c1=O (stereo not drawn)	-82.3*	87.3*	89.0*	90.5*	.	98.1*
O=C(/C=C/Sc1ccccc1)c1ccccc1	-28.7	-53.5	-2.7	21.1	19.3	78.6*
CN(C)CCCNc1ncnc2sc(-c3ccccc3)cc12	4.3	0.7	1.6	-20.7	37.5	71.0*
CC(NC(=O)Cn1ncc(Cl)c(Cl)c1=O)C12CC3CC(CC(C3)C1)C2 (stereo not drawn)	-78.5*	91.0*	5.3	84.0*	30.2	97.4*
CCOC(=O)c1ccc(NC(=O)c2cc3c(C)nn(-c4ccccc4Cl)c3s2)s1	-70.4*	21.4	17.9	70.5*	11.1	25.1
CCCCCCCN(c1ccccc1)[C@@H]1C[C@H]2CCCC(=O)N3CC[C@@H](C1)[C@@H]23	-24.0	-14.3	19.4	47.8	.	86.7*
Cc1cc(C)cc(-n2c(N)c(C(=O)Nc3c(C)n(C)n(-c4ccccc4)c3=O)c3nc4ccccc4nc32)c1	-45.1	-6.6	25.0	14.5	10.8	91.4*
O=S1(=O)N[C@@H](Cc2ccccc2)COc2cc(N3CC[C@H](O)C3)ccc21	.	-3.9	0.8	.	.	.
COC(=O)[C@@]1(Cc2ccccc2)[C@@H]2C(=CC(=O)[C@H]2CC(=O)C(=O)N(C)C)CN1C(=O)c1ccccc1	14.3	67.8*	2.5	14.1	3.9	8.7
O=C(NC1CCS(=O)(=O)C1)c1cccc(Cl)c1 (stereo not drawn)	9.1	7.7	-7.4	-26.3	.	2.1
Cn1cnc([N+](=O)[O-])c1S(=O)(=O)Oc1ccccc1	3.9	24.6	36.8	42.1	.	102.8*
SMILES	KKLEB tox	HIF-2a block	C8 TRAIL sens	CF NFkB block	PPC-1+TRAIL kill	Peg3 promoter
O=C(COc1ccc(/C=C\[N+](=O)[O-])cc1)N1CCOCC1	5.1	18.5	-6.0	4.6	11.5	4.7
CCc1sc(C(=O)Nc2ccc3c(c2)OCCO3)cc1Br	10.1	-244.6	50.2*	-19.8	.	-285.5
CCN(CC)CCNC(=O)CCc1c(C)nc2c(c(C)nn2-c2ccc(C)c(C)c2)c1C	-6.4	0.7	24.8	7.7	.	82.1*
Brc1ccc(-c2nnc3sc(CN4CCC5(CC4)OCCO5)cn23)cc1	-7.6	13.9	65.8*	0.7	7.4	14.7
COCCCNC(=O)c1ccc2c(=O)n(Cc3ccc(Cl)cc3)c(=S)[nH]c2c1	-2.4	-5.0	20.0	-1.6	.	9.1
COc1cc(C(C)=O)ccc1OCC(=O)Nc1ccc(C)c(S(=O)(=O)N2CCCCCC2)c1	4.1	29.2	10.2	11.4	.	55.4*
COc1ccc(C2/C=C\CN(C(=O)c3ccc(C)cc3)[C@H](Cc3ccccc3)C(=O)N2Cc2ccc(F)cc2)cc1 (stereo partly drawn)	-7.9	-0.9	5.8	-7.3	37.6	69.9*

Screening results (PubChem)
